Assay results as given in PubChem BioAssay AID720619 (Broad Institute, 2013).
Results filed as inconclusive are left out. The source made the active and inactive calls.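 Rule for the calls: active = toxic at all three exposure times, half-maximal drop reached within twice the top dose; inconclusive = exposure times disagree, or curves are weak, flat or poorly fitted; inactive = inactive at every exposure time.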

Test: HT-29 colorectal cell cytotoxicity, late-stage follow-up, mechanism study for HRAS target identification, Alamar Blue fluorescence, several timepoints, dry powder (AID 720619)
Details: HT-29 viability
[1] = 48 h, at 35 µM (top of the series)

Compound	activity, lower = more toxic [1]	activity, lower = more toxic (8 h treatment, at 35 µM) [%]
CCC(=O)N(c1ccc(OC)c(Cl)c1)C(C(=O)NCCc1ccccc1)c1cccs1 (centres undefined)	32.2% (inactive)	5.18
Cc1onc(C(=O)N2CCN(C(c3ccncc3)c3ccncc3)CC2)c1[N+](=O)[O-]	7.85% (inactive)	-3.11
